Here are results for 23 compounds from PubChem BioAssay (NCATS).

Results filed as inconclusive are left out. Where a call stands in place of a potency, no number is given. Calls of active or inactive are those of the source. Calls come from the whole dose curve; as a rule, active = well fitted curve in the direction sought with a large enough effect; inconclusive = small, poorly fitted or top-dose-only effect, or another doubt; inactive = no such curve, though single readings can be large; an effect the other way counts as inactive or inconclusive.

The target of the first test is Arylsulfatase A (Homo sapiens) (UniProt P15289). The test can be described thus: qHTS screen for enhancers of Arylsulfatase A (ASA1): LOPAC Validation Assay (AID 720538). Note: potency is the fitted concentration of half-maximal effect. The following applies: ASA enzyme activity, LOPAC qHTS enhancer assay; series mostly up to 57.5 µM. In a few lines: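 MLD patient fibroblasts (SV40, ASA-I179S), 1536-well; adhere 6 hrs; cpd 48h, 37 degree C, 5% CO2; pNCS 0.5mM final in lysis buffer, 14h RT; stop 1N NaOH final; fluor. Ex525/Em598.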
Chain of Arylsulfatase A (Homo sapiens) (P15289 whole entry, looked up): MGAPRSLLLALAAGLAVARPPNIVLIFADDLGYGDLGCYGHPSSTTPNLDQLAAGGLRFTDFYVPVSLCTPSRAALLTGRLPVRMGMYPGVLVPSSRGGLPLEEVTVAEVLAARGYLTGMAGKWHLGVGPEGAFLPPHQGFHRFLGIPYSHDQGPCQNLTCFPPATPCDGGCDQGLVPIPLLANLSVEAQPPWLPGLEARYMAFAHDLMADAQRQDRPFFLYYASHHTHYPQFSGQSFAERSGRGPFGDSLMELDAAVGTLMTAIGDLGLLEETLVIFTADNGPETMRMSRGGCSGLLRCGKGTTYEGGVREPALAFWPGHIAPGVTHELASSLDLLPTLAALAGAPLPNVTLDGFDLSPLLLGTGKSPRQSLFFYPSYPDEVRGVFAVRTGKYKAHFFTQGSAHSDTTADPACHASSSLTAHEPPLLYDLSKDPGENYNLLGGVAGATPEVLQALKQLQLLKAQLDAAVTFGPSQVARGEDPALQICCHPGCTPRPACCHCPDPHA
On the technique in general: Quantitative high-throughput screening tests each substance at several concentrations.
As for `CC(N)Cc1c[nH]c2ccc(O)cc12` (configuration not stated), the Potency was 9.53 µM (active).

On to `C[C@H](Cc1ccc2c(c1)OC(C(=O)O)(C(=O)O)O2)NC[C@H](O)c1cccc(Cl)c1`, for which the Potency result is “inactive”.

`NCC(CP(=O)(O)O)c1ccc(Cl)cc1` (configuration not stated): the Potency entry is “inactive”.

For `CP(=O)(O)C1=CCNCC1`, the Potency entry was “inactive”.

As for `COc1cc(CC(C)N)c(OC)cc1I` (configuration not stated), the Potency entry is “inactive”.

For `CCS(=O)(=O)Nc1cccc(C(=C2CCCCC2)c2cnc[nH]2)c1`, the Potency result is “inactive”.

As to `NCCc1ccc(S(=O)(=O)F)cc1`, the Potency entry is “inactive”.

Tested on in the next test: not listed separately
The test can be described thus: qHTS for compounds that reverse cellular toxicity of Amyloid beta (A-beta) peptide in yeast: LOPAC Validation Assay (AID 720559). The following applies: yeast expressing A-beta; series mostly up to 46.1 µM. In a few lines:
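Medium dispensed, compounds pinned, A-beta yeast suspension added; plates held at 30 C for 48 hr; absorbance measured at 600 nm to gauge growth; values scaled between DMSO and FeCl3/clioquinol (equimolar) controls.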
For the compound `Cc1o[nH]c(=O)c1CC(N)C(=O)O` (configuration not stated), the compound was called inactive.

With `C=CCN1C[C@@H](C)N([C@H](c2ccc(C(=O)N(CC)CC)cc2)c2cccc(OC)c2)C[C@@H]1C`, the compound was classed as inactive.

Take `OCc1cnc[nH]1`: the compound was classed as inactive.

As to `C[C@]12Cc3cn4c(nc3C=C1CCC1C2CC[C@@]2(C)[C@H]1CC[C@@]2(O)C#N)nc1ccccc14` (some centres not stated), the compound was classed as inactive.

In the case of `C[N+](C)(C)CC#CCN1CCCC1=O`, the compound was classed as inactive.

For `NC(=O)CI`, the compound was classed as inactive.

In the case of `C[N+]1(C)CCc2cc3c(cc2[C@H]1[C@@H]1OC(=O)c2c1ccc1c2OCO1)OCO3`, the compound was called inactive.

`O=C(O)c1cc[c]([Hg][Cl])cc1`: the outcome was inactive.

Take `O=S1(=O)N(CCN2CC=C(c3c[nH]c4cc(F)ccc34)CC2)c2cccc3c2N1CCC3`: the compound was classed as inactive.

Take `N#C/C(=C/c1ccc(O)c(O)c1)C(N)=S`: the call was inactive.

For `Cc1c2ccncc2c(C)c2c1[nH]c1ccccc12`, the outcome was inactive.

As to `CCCn1c(=O)c2[nH]c(C3CCCC3)nc2n(CCCOC(=O)c2ccc(S(=O)(=O)F)cc2)c1=O`, the outcome was inactive.

`CCN1C[C@@]2(COC)C3[C@@H](OC)C4[C@@H]1C3([C@@H]1C[C@]3(O)[C@H](OC(=O)c5ccccc5)[C@@H]1[C@]4(OC(C)=O)[C@@H](O)[C@@H]3OC)[C@H](OC)C[C@H]2O`: the compound was called inactive.

Take `Oc1ccc2c3c1O[C@H]1c4oc5ccccc5c4C[C@@]4(O)C(C2)N(CC2CC2)CCC314` (some centres not stated): the compound was called inactive.

In the case of `C=CCN(C1=NCCN1)c1c(Cl)cccc1Cl`, the call was inactive.

For the compound `C/C(O)=C(\C#N)C(=O)Nc1cc(Br)ccc1Br`, the call was inactive.

Take `CC(N)Cc1c[nH]c2ccc(O)cc12` (configuration not stated): the compound was classed as inactive.

Take `C[C@H](Cc1ccc2c(c1)OC(C(=O)O)(C(=O)O)O2)NC[C@H](O)c1cccc(Cl)c1`: the compound was called inactive.

`NCC(CP(=O)(O)O)c1ccc(Cl)cc1` (configuration not stated): the outcome was inactive.

On to `CP(=O)(O)C1=CCNCC1`, for which the call was inactive.

Take `COc1cc(CC(C)N)c(OC)cc1I` (configuration not stated): the compound was classed as inactive.

On to `CCS(=O)(=O)Nc1cccc(C(=C2CCCCC2)c2cnc[nH]2)c1`, for which the compound was classed as inactive.

Regarding `NCCc1ccc(S(=O)(=O)F)cc1`, the result was inactive.

Tested on in a further test: not listed separately
The test can be described thus: qHTS for Activators of Parkin Expression: LOPAC Validation Assay (NLuc Reporter) (AID 720572). The following applies: Parkin promoter NanoLuc reporter cells, luminescence; series mostly up to 46.1 µM. In a few lines:
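Cells harboring the Parkin-promoter coincidence reporter were treated for 24 h at seven concentrations. NLuc output was measured sequentially after the FLuc channel and scaled between DMSO and positive control values.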
With `Cc1o[nH]c(=O)c1CC(N)C(=O)O` (configuration not stated), the Potency result is “inactive”.

On to `C=CCN1C[C@@H](C)N([C@H](c2ccc(C(=O)N(CC)CC)cc2)c2cccc(OC)c2)C[C@@H]1C`, for which the Potency result was “inactive”.

Regarding `OCc1cnc[nH]1`, the Potency entry is “inactive”.

`C[N+](C)(C)CC#CCN1CCCC1=O`: the Potency entry is “inactive”.

Turning to `NC(=O)CI`, the Potency entry is “inactive”.

With `C[N+]1(C)CCc2cc3c(cc2[C@H]1[C@@H]1OC(=O)c2c1ccc1c2OCO1)OCO3`, the Potency result is “inactive”.

`O=C(O)c1cc[c]([Hg][Cl])cc1`: the Potency result was “inactive”.

Regarding `O=S1(=O)N(CCN2CC=C(c3c[nH]c4cc(F)ccc34)CC2)c2cccc3c2N1CCC3`, the Potency entry was “inactive”.

Regarding `N#C/C(=C/c1ccc(O)c(O)c1)C(N)=S`, the Potency result was “inactive”.

Take `Cc1c2ccncc2c(C)c2c1[nH]c1ccccc12`: the Potency entry was “inactive”.

Regarding `CCCn1c(=O)c2[nH]c(C3CCCC3)nc2n(CCCOC(=O)c2ccc(S(=O)(=O)F)cc2)c1=O`, the Potency result was “inactive”.

Regarding `CCN1C[C@@]2(COC)C3[C@@H](OC)C4[C@@H]1C3([C@@H]1C[C@]3(O)[C@H](OC(=O)c5ccccc5)[C@@H]1[C@]4(OC(C)=O)[C@@H](O)[C@@H]3OC)[C@H](OC)C[C@H]2O`, the Potency entry was “inactive”.

Consider `Oc1ccc2c3c1O[C@H]1c4oc5ccccc5c4C[C@@]4(O)C(C2)N(CC2CC2)CCC314` (some centres not stated), for which the Potency entry is “inactive”.

As to `C=CCN(C1=NCCN1)c1c(Cl)cccc1Cl`, the Potency entry was “inactive”.

For `C/C(O)=C(\C#N)C(=O)Nc1cc(Br)ccc1Br`, the Potency result is “inactive”.

`CC(N)Cc1c[nH]c2ccc(O)cc12` (configuration not stated): the Potency result was “inactive”.

For `C[C@H](Cc1ccc2c(c1)OC(C(=O)O)(C(=O)O)O2)NC[C@H](O)c1cccc(Cl)c1`, the Potency result is “inactive”.

In the case of `NCC(CP(=O)(O)O)c1ccc(Cl)cc1` (configuration not stated), the Potency entry is “inactive”.

In the case of `CP(=O)(O)C1=CCNCC1`, the Potency result was “inactive”.

For the compound `COc1cc(CC(C)N)c(OC)cc1I` (configuration not stated), the Potency entry is “inactive”.

Regarding `CCS(=O)(=O)Nc1cccc(C(=C2CCCCC2)c2cnc[nH]2)c1`, the Potency result was “inactive”.

On to `NCCc1ccc(S(=O)(=O)F)cc1`, for which the Potency entry was “inactive”.
